Among the data in PubChem BioAssay (NCI) are growth inhibition values, retold here.

About 79,000 compounds went through this panel and 15% of them were active in at least one assay; those are over-represented in the sample as a whole. A number with no mark means an inactive call. Active and inactive are the calls of the source. No stated cut-off is given here; in the data, active means growth inhibition above about 70%; inactive means the rest.

Experiment [1] can be described thus: NCI Yeast Anticancer Drug Screen. Data for the rad50 strain (AID 155).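 Further: 0% = growth of vehicle-only cultures of the same strain.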 To be noted: S. cerevisiae rad50 strain growth inhibition; at 50.0 µM; stronger effect = higher value. An outline of the steps: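 Vehicle-treated cultures provide the reference for the growth inhibition reported for compound-exposed, repair-deficient yeast.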
Experiment [2] is described as follows: NCI Yeast Anticancer Drug Screen. Data for the mec2-1 strain (AID 157). To be noted: S. cerevisiae mec2-1 strain, at 50.0 µM, stronger effect = higher value. The procedure, abridged: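 Compounds were applied to mec2-1 yeast cells. Their growth was then compared with that of vehicle-treated cultures to give growth inhibition.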
Experiment [3] can be described thus: NCI Yeast Anticancer Drug Screen. Data for the sgs1 mgt1 strain (AID 161).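 Further: 0% = growth of cultures given vehicle only.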 The conditions noted are these: S. cerevisiae sgs1 mgt1 strain, at 50.0 µM, stronger effect = higher value. An outline of the steps:
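Percent growth inhibition was derived by comparing compound-exposed mutant yeast with vehicle-exposed cultures. The strain carries alterations in DNA damage repair.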

Experiment [4] can be described thus: NCI Yeast Anticancer Drug Screen. Data for the cln2 rad14 strain (AID 165).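 Further: 0% = growth equal to vehicle treated cultures.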 The conditions noted are these: S. cerevisiae cln2 rad14 strain, at 50.0 µM, stronger effect = higher value. The procedure, abridged:
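Strain: cln2 rad14 yeast, altered in cell cycle control and DNA damage repair. Read-out: growth inhibition vs vehicle.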

Experiment [5] can be described thus: NCI Yeast Anticancer Drug Screen. Data for the bub3 strain (AID 167). To be noted: S. cerevisiae bub3 mutant strain, at 50.0 µM, stronger effect = higher value. The procedure, abridged:
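Mutant yeast screening strain plus compound; vehicle-treated cultures serve as the 0% inhibition reference.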

The nature of experiment [6]: NCI Yeast Anticancer Drug Screen. Data for the mlh1 rad18 strain (AID 175). The conditions noted are these: S. cerevisiae mlh1 rad18 strain growth inhibition; at 50.0 µM; stronger effect = higher value. An outline of the steps:
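A repair-deficient yeast strain is exposed to test compound, and growth is scored relative to vehicle-treated controls.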

For `CNC(=O)OCc1c(COC(=O)NC)c(-c2ccccc2)n(-c2ccccc2)c1C`, the growth inhibition was 24.4% in experiment [1]; 27.8% in experiment [2]; 44.8% in experiment [3]; 37.9% in experiment [4]; 22.9% in experiment [5]; 88.1% (active) in experiment [6].
As for `CCCCCOC(=O)Nc1ccc(OCC)cc1`, the growth inhibition in experiment [1] is -9.15%; in experiment [2] it was -4.95%; in experiment [3], -3.15%; in experiment [4] it was -21.9%; in experiment [5], -1.3%; in experiment [6] it was -4.25%.
`CC(C)NC(c1ccccc1)c1ccccc1`: the growth inhibition in experiment [1] was 0.3%; in experiment [2], -11.7%; in experiment [3], -6.9%; in experiment [4], 10.2%; in experiment [5], 1.6%; in experiment [6], 2.9%.
For the compound `CCOC(=O)c1c(O)[nH]c(=O)c(CC)c1C`, the growth inhibition is -13.2% in experiment [1]; -29.3% in experiment [2]; -45.8% in experiment [3]; -16.4% in experiment [4]; -30.8% in experiment [5]; -4.1% in experiment [6].
Regarding `CN(C)c1ccc(C(=O)C2N=NCC2c2ccccc2)cc1` (stereo unspecified), the growth inhibition was 10.3% in experiment [1]; -1.3% in experiment [2]; 13% in experiment [3]; 7.3% in experiment [4]; 12.8% in experiment [5]; 17.2% in experiment [6].
With `Cc1cccc(C)c1NC(=O)CNc1ncccn1`, the growth inhibition is -14.3% in experiment [1]; 1% in experiment [2]; 3.7% in experiment [3]; -4.7% in experiment [4]; 19.1% in experiment [5]; 4.65% in experiment [6].
Regarding `COc1ccc(C(C)(C)c2ccccc2)cc1`, the growth inhibition in experiment [1] was -20.1%; in experiment [2] it was -45.1%; in experiment [3], -13.4%; in experiment [4], -19.9%; in experiment [5], -24.6%; in experiment [6], -18.6%.
For `CC(=O)Nc1cc(N)ccc1C`, the growth inhibition in experiment [1] is 7.15%; in experiment [2] it was 4.45%; in experiment [3], 1.65%; in experiment [4], -18.2%; in experiment [5] it was 10.6%; in experiment [6], -14.3%.
Turning to `CCCCCCOC(=O)c1ccccn1`, the growth inhibition was -5.85% in experiment [1]; 1.7% in experiment [2]; 0.15% in experiment [3]; -91.6% in experiment [4]; 17.6% in experiment [5]; -26.6% in experiment [6].
Take `OC/C(Cc1cccc(O)c1)=C(/CO)Cc1cccc(O)c1`: the growth inhibition is 5.5% in experiment [1]; 7.3% in experiment [2]; 6.7% in experiment [3]; 3.45% in experiment [4]; 10.4% in experiment [5]; 8.8% in experiment [6].
On to `O=C(C[N+]12CN3CN(CN(C3)C1)C2)c1ccc(-c2ccccc2)cc1`, for which the growth inhibition is 65.7% in experiment [1]; 34.2% in experiment [2]; 53.2% in experiment [3]; 21.1% in experiment [4]; 39.2% in experiment [5]; 45.6% in experiment [6].
For the compound `CC(=O)Nc1c(Cl)cccc1[N+](=O)[O-]`, the growth inhibition in experiment [1] is -25.1%; in experiment [2] it was -18.8%; in experiment [3], -4.75%; in experiment [4], -26.4%; in experiment [5], -5.8%; in experiment [6], 5.85%.
As for `COC(=O)/C(=N/Nc1cccc(Cl)c1)C(C(=O)C(=O)Nc1cccc(Cl)c1C)c1nc2ccccc2nc1C` (stereo unspecified), the growth inhibition in experiment [1] was 44.8%; in experiment [2], 17.9%; in experiment [3], 42%; in experiment [4], 39.3%; in experiment [5], 11.8%; in experiment [6], 14.3%.
On to `CSc1ccc(NC(=O)CCc2ccccc2)cc1`, for which the growth inhibition in experiment [1] is 7.7%; in experiment [2], 6.45%; in experiment [3], 13.2%; in experiment [4], -4%; in experiment [5], 41.5%; in experiment [6], 24.1%.
As for `O=CC(NC(=O)C(O)C(O)C(O)C(O)CO)C(O)C(O)C(O)CO` (stereo unspecified), the growth inhibition was -13.2% in experiment [1]; 6.8% in experiment [2]; -1.45% in experiment [3]; -40% in experiment [4]; -0.95% in experiment [5]; 1.15% in experiment [6].
Consider `O=C1C=CC(=O)C2CC=CCC12` (stereo unspecified), for which the growth inhibition was 24.2% in experiment [1]; 50.4% in experiment [2]; 1.7% in experiment [3]; -6.15% in experiment [4]; 4.55% in experiment [5]; 26.1% in experiment [6].
`CN(C)C1C(CO)OC(n2cnc3c(N)ncnc32)C1O` (stereo unspecified): the growth inhibition was 21.2% in experiment [1]; 12.8% in experiment [2]; -19.4% in experiment [3]; 22% in experiment [4]; -11.8% in experiment [5]; -82.2% in experiment [6].
Take `Cc1ccc(C)c2c1C(=O)c1ccccc1C2(O)C#Cc1ccccc1` (stereo unspecified): the growth inhibition is 27.6% in experiment [1]; 1.45% in experiment [2]; 29.4% in experiment [3]; 21.1% in experiment [4]; 31.7% in experiment [5]; 23.2% in experiment [6].
As for `N#CCCCCCCl`, the growth inhibition in experiment [1] was -9.35%; in experiment [2] it was -26.9%; in experiment [3], 10.2%; in experiment [4], 4.05%; in experiment [5], -15.6%; in experiment [6], 14.8%.
Turning to `O=C(O)C(O)C(O)C(O)C(O)C(=O)O` (stereo unspecified), the growth inhibition in experiment [1] was 7.35%; in experiment [2] it was -13.1%; in experiment [3] it was 12%; in experiment [4], -1.55%; in experiment [5] it was -5.1%; in experiment [6], 3.15%.
For the compound `CC1(C)C2CC3OC3(C)C1C2` (stereo unspecified), the growth inhibition is 21.3% in experiment [1]; -7% in experiment [2]; 12.4% in experiment [3]; -55.9% in experiment [4]; -19.9% in experiment [5]; -10.8% in experiment [6].
